Measured values taken from PubChem BioAssay AID504796 (The Scripps Research Institute Molecular Screening Center, 2011).
Some of the results follow. Unmarked numbers belong to inactive results. The source made the active and inactive calls. Rule as the data show it: active = activation above about 20%; inactive = the rest.

Assay: fluorescence polarization artefacts, biochemical, artefact control for PKA-R2B activator project (AID 504796);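 also: Cy5 labelled IP20 peptide probe with compound but no PKA protein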
Details: FP artifact counterscreen, at 11.4 µM, stronger effect = higher value

Structure (SMILES)	activation
O=C(O)C1=C(C(=O)O)C2CCC1C2	5.92%
O=C(CN(C(=O)CCC(=O)Nc1nccs1)c1ccc(F)cc1)NCc1ccc2c(c1)OCO2	-1.45%
CC(C)(C)c1ccc(C(=O)N2CCC(C(=O)N3CCCCC3)CC2)cc1	4.67%
COc1ccc([N+](=O)[O-])cc1C1NN=C(c2cccc3ccccc23)S1 (stereo not drawn)	4.38%
N#Cc1ccccc1CN1C(=O)S/C(=C/c2cccn2-c2cccc(C(=O)O)c2)C1=O	19.3% (active)
O=C(CCCN1C(=O)c2cccc3cccc(c23)C1=O)N1CCN(Cc2ccc3c(c2)OCO3)CC1	1.66%
COc1cccc(Nc2nnc(SCC(=O)N3CC(C)OC(C)C3)s2)c1 (stereo not drawn)	1.43%
CCCC(=O)Nc1ncnc2c1ncn2[C@@H]1O[C@@H]2OP(=O)(O)OC[C@H]2[C@H]1OC(=O)CCC	0.15%
CC(C)(C)c1nnc(N/N=C/c2ccc(O)cc2)n(N)c1=O	1.05%
O=C(CNC(=O)c1ccccc1)NCC(=O)OCC(=O)c1ccccc1	9.84%
COc1ccc(CC(NC(C)=O)C(=O)NC2CCN(C(=O)c3ccc(Cl)cc3)CC2)cc1 (stereo not drawn)	3.95%
O=S(=O)(NCCNS(=O)(=O)c1ccccc1)c1ccccc1	4.68%
COc1ccc(C/C(C)=N/NC(=O)c2ccncc2)cc1	1.96%
